Laboratory results as given in PubChem BioAssay (EPA / NIEHS).
Where “and” joins values, the source holds several entries; their conditions need not be identical. Identical values can stand only once. Results filed as inconclusive are left out. Calls of active or inactive are those of the source. How the source made its calls, unless noted: active means hit-call score of the fitted dose curve at least 0.9, where 1 is the maximum; inconclusive means response in the unintended direction; inactive means score below 0.9.

What was measured:
[1] = target: chicken Estrogen Receptor (ERa), ESR1 (gene 396099) (UniProt P06212); experiment: ATG_chERa_XSP2: Attagene TRANS-FACTORIAL Multi-Species (XSP2) HepG2 Assay for chicken Estrogen Receptor (ERa) (AID 2283817);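 further: actives raise reporter signal above DMSO so AC50 reflects ER activation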
Outline: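 Readout: fluorescent reporter-transcript fragments resolved by capillary electrophoresis after RT-PCR and HpaI cut. Chicken ERa-Gal4 fusion in transiently transfected HepG2, dosed for 24 h; activity taken as increase over DMSO baseline.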

[2] = test system: zebrafish Estrogen Receptor (ER2a), gene 317734; experiment: ATG_zfER2a_XSP2: Attagene TRANS-FACTORIAL Multi-Species (XSP2) HepG2 Assay for zebrafish Estrogen Receptor (ER2a) (AID 2283818);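 further: hits raise reporter mRNA so AC50 reflects activation of zebrafish ER2a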
Outline: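 Multiplexed trans-reporter readout: RT-PCR then capillary electrophoresis of reporter transcripts after 24 h compound treatment. Human HepG2 carries transfected zebrafish ER2a-Gal4 chimera; 3 nM 6-alpha-fluorotestosterone plus 1.5 nM norgestrel present. Induction scored against DMSO.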

[3] = test system: frog Estrogen Receptor (ER), gene 398734; experiment: ATG_frER1_XSP2: Attagene TRANS-FACTORIAL Multi-Species (XSP2) HepG2 Assay for frog Estrogen Receptor (ER) (AID 2283821);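 further: hits raise reporter mRNA above DMSO baseline so potency means agonist or activator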
Outline: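 Reporter mRNA induction, detected as fluorescence after RT-PCR and capillary electrophoresis, is the endpoint; activity is fitted upward against DMSO. Cells are human liver HepG2 carrying transfected NR-Gal4 chimeras with GAL4-UAS-driven reporters, harvested 24 h post-dosing.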

[4] = test system: zebrafish Estrogen Receptor (ER2b), gene 317733; experiment: ATG_zfER2b_XSP2: Attagene TRANS-FACTORIAL Multi-Species (XSP2) HepG2 Assay for zebrafish Estrogen Receptor (ER2b) (AID 2283823);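 further: fitted upward as reporter gain over DMSO so potency reflects activation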
Outline: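 Cells used were HepG2, transiently transfected with chimeric nuclear receptor-Gal4 reporter units. After 24 h of chemical treatment, reporter transcripts were amplified by RT-PCR, labelled and sized by capillary electrophoresis, with induction analysed relative to DMSO.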

[5] = test system: frog Estrogen Receptor (ER2), gene 100174814; experiment: ATG_frER2_XSP2: Attagene TRANS-FACTORIAL Multi-Species (XSP2) HepG2 Assay for frog Estrogen Receptor (ER2) (AID 2283828)
Outline: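 Cells were transfected with reporter constructs under GAL4-UAS control, dosed with chemicals for 24 h, then lysed for RNA; the frog ER2-driven reporter mRNA was quantified by capillary electrophoresis of labeled PCR fragments, with activity fitted upward from DMSO.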

[6] = target: Peroxisome proliferator-activated receptor gamma (Homo sapiens) (UniProt P37231); experiment: ATG_hPPARg_XSP2: Attagene TRANS-FACTORIAL Multi-Species (XSP2) HepG2 Assay for human Peroxisome Proliferator-activated Receptor gamma (PPARg) (AID 2283829);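 further: actives raise reporter mRNA above DMSO so AC50 reflects PPARg activation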
Outline: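 After transfecting HepG2 with GAL4-UAS reporter constructs, cells are dosed for 24 h; total RNA is reverse-transcribed, PCR-amplified, FAM-labeled, HpaI-digested and resolved by capillary electrophoresis. Activity is measured as mRNA induction relative to DMSO.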

[7] = target: Nuclear receptor subfamily 1 group I member 2 (Mus musculus) (UniProt O54915); experiment: ATG_mPXR_XSP2: Attagene TRANS-FACTORIAL Multi-Species (XSP1) HepG2 Assay for mouse Pregnane X Receptor (PXR) (AID 2283831)
Outline: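 Reporter transcripts were quantified by RT-PCR, FAM primer extension, HpaI digestion and capillary electrophoresis after 24 h of chemical exposure in transiently transfected HepG2 cells carrying chimeric receptor-GAL4 constructs; DMSO served as baseline.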

[8] = test system: zebrafish Peroxisome Proliferator-activated Receptor gamma (PPARg), gene 557037; experiment: ATG_zfPPARg_XSP2: Attagene TRANS-FACTORIAL Multi-Species (XSP2) HepG2 Assay for zebrafish Peroxisome Proliferator-activated Receptor gamma (PPARg) (AID 2283833);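 further: actives increase reporter signal over DMSO so AC50 reflects activation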
Outline: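 Multi-species TRANS format in HepG2, 24 h dosing; medium also contained 3 nM 6-alpha-fluorotestosterone and 1.5 nM norgestrel to stimulate androgen receptor. Zebrafish PPARg-GAL4 induced reporter mRNA was measured by RT-PCR/capillary electrophoresis.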

[9] = test system: turtle Thyroid Hormone Receptor, alpha (TRa), gene 101949057; experiment: ATG_trTRa_XSP2: Attagene TRANS-FACTORIAL Multi-Species (XSP1) HepG2 Assay for turtle Thyroid Hormone Receptor, alpha (TRa) (AID 2283834);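 further: hits raise reporter mRNA over the DMSO baseline so AC50 marks activators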
Outline: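 Transfection of HepG2 with multiple reporter transcription units, then chemical dosing for 24 h. Total RNA was reverse-transcribed, reporter sequences PCR-amplified and FAM-labelled, then sized by capillary electrophoresis. DMSO served as baseline.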

[10] = ATG_M_61_XSP2: Attagene TRANS-FACTORIAL Multi-Species (XSP2) HepG2 Assay for M61 Transcription Factor (Internal Marker) (AID 2283835; active means hit-call score of the fitted dose curve at least 0.9, where 1 is the maximum; inactive means score below 0.9;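 further: reporter mRNA of an internal background marker read by RT-PCR and capillary electrophoresis; active means a rise in signal above the DMSO baseline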)
Outline: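 Transient MRTU transfection of human HepG2; 24 h chemical dosing with 3 nM 6-alpha-fluorotestosterone + 1.5 nM norgestrel added for AR stimulation. RNA isolated, RT, PCR, FAM-labelled, HpaI cut, CE read. Positive direction vs DMSO.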

[11] = target: zebrafish Thyroid Hormone Receptor beta (TRb), thrb (gene 30607) (UniProt Q9PVE4); experiment: ATG_zfTRb_XSP2: Attagene TRANS-FACTORIAL Multi-Species (XSP1) HepG2 Assay for zebrafish Thyroid Hormone Receptor beta (TRb) (AID 2283836)
Outline: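 Transfect HepG2 with multiple reporter transcription units, dose chemical, incubate 24 h. Isolate RNA, reverse-transcribe, amplify and fluorescently label reporter sequences, digest with HpaI, then resolve by capillary electrophoresis. Positive direction fitted against DMSO.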

[12] = ATG_XTT_Cytotoxicity_XSP2: Cytotoxicity Assessment in the Attagene TRANS-FACTORIAL Multi-Species (XSP2) HepG2 Assay (AID 2283837)
Outline: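 XTT-based cell number read-out in human HepG2 liver cells carrying transfected reporter units, measured 24 h after chemical dosing. Activity is signal loss versus DMSO baseline.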

[13] = target: human Thyroid hormone Receptor alpha (TRa), THRA (gene 7067) (UniProt P10827); experiment: ATG_hTRa_XSP2: Attagene TRANS-FACTORIAL Multi-Species (XSP2) HepG2 Assay for human Thyroid hormone Receptor alpha (TRa) (AID 2283838)
Outline: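 Reporter transcripts were read by RT-PCR with fluorescent primer extension, HpaI digestion and capillary electrophoresis. These came from HepG2 cells carrying multiplexed TRa-Gal4 TRANS constructs, harvested 24 hours after dosing. The medium also held 6-alpha-fluorotestosterone (3 nM) and norgestrel (1.5 nM), and increases were fitted against DMSO.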

[14] = target: frog Thyroid hormone Receptor alpha (TRa), thra-a (gene 397942) (UniProt P15204); experiment: ATG_frTRa_XSP2: Attagene TRANS-FACTORIAL Multi-Species (XSP2) HepG2 Assay for frog Thyroid hormone Receptor alpha (TRa) (AID 2283839)
Outline: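 Transfect HepG2 with multiple reporter units (GAL4-UAS), dose chemical, incubate 24 h. Isolate RNA, reverse-transcribe, PCR-amplify reporter, label with 6-FAM by primer extension, digest with HpaI, run capillary electrophoresis; induction scored against DMSO.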

[15] = target: human Thyroid hormone Receptor beta (TRb), THRB (gene 7068) (UniProt P10828); experiment: ATG_hTRb_XSP2: Attagene TRANS-FACTORIAL Multi-Species (XSP2) HepG2 Assay for human Thyroid hormone Receptor beta (TRb) (AID 2283840);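 further: actives raise reporter mRNA so potency reflects agonist-like gain of signal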
Outline: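 Transient transfection of human HepG2 with multi-species NR-Gal4/GAL4-UAS reporter constructs; 24 h compound treatment; RNA isolation, reverse transcription, PCR and HpaI digest; capillary electrophoresis of labeled fragments; activity fitted upward versus DMSO.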

[16] = target: human Vascular Endothelial Growth Factor Receptor 1 (VEGFR1), FLT1 (gene 2321) (UniProt P17948); experiment: NVS_ENZ_hVEGFR1: NovaScreen (NVS) Enzymatic Assay for human Vascular Endothelial Growth Factor Receptor 1 (VEGFR1) (AID 2283226)
Outline: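 Kinase activity of recombinant human VEGFR1 was read by fluorescence after electrophoretic separation of product from substrate, 1 h post-dosing; initial duplicate single-point testing at 25 uM, followed by concentration-series follow-up, with DMSO as baseline.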

[17] = target: Estrogen receptor (Homo sapiens) (UniProt P03372); experiment: CCTE_Deisenroth_AIME_384WELL_LUC_Active: CCTE's 384-well Estrogen Receptor Transactivation Assay with AIME metabolic competence (ERTA luciferase; metabolism positive), Deisenroth Lab (AID 2284030)
Outline: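 AIME metabolism-positive mode: chemicals 0.002 - 200 uM, 2 h with alginate-bound PB/BNF-induced rat S9 → medium to VM7Luc4E2 ERTA, 24 h → luciferase. Positive fit vs 17beta-estradiol; n=4 typical.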

[18] = target: Estrogen receptor (Homo sapiens) (UniProt P03372); experiment: CCTE_Deisenroth_AIME_384WELL_LUC_Inactive: CCTE's 384-well Estrogen Receptor Transactivation Assay without AIME metabolic competence (ERTA luciferase; metabolism negative), Deisenroth Lab (AID 2284038);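 further: VM7Luc4E2 breast cells given medium preincubated 2 h with S9-free microspheres; hits raise estrogen receptor luciferase signal so potencies reflect agonists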
Outline: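 VM7Luc4E2 ER transactivation, luciferase bioluminescence after 24 h, using medium pre-incubated 2 h with S9-free alginate microspheres. Concentrations 0.002–200 uM; gain of signal fitted relative to 17beta-estradiol.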

[19] = target: Estrogen receptor (Homo sapiens) (UniProt P03372); experiment: CCTE_Deisenroth_AIME_384WELL_LUC_Shift: CCTE's 384-well Estrogen Receptor Transactivation Assay with AIME metabolic competence data shift (ERTA luciferase; difference in metabolism positive and negative), Deisenroth Lab (AID 2284041; active means hit-call score of the fitted dose curve at least 0.9, where 1 is the maximum; inactive means score below 0.9;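 further: shift is response with S9 minus without S9 so positive means metabolism raised ER signal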)
Outline: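 Chemicals (0.002–200 uM, 10 points) pre-incubated 2 h with alginate-encapsulated induced male Sprague Dawley rat liver S9 or S9-free, then medium applied 24 h to VM7Luc4E2 cells; luciferase. Endpoint is per-concentration difference, S9-positive minus negative.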

[20] = target: human CYP2C9, CYP2C9 (gene 1559) (UniProt P11712); experiment: NVS_ADME_hCYP2C9: NovaScreen (NVS) CYP450-related Enzyme Activity (ADME) Assay for human CYP2C9 (AID 2283108)
Outline: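 Recombinant human CYP2C9 expressed in SF9 cells, fluorogenic substrate, fluorescence read 0.75 h after dosing. Chemicals first run in duplicate at 10 uM, with actives followed in concentration series; loss of signal versus acetonitrile baseline.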

Sequence of Estrogen receptor (Homo sapiens) (P03372 whole entry, looked up): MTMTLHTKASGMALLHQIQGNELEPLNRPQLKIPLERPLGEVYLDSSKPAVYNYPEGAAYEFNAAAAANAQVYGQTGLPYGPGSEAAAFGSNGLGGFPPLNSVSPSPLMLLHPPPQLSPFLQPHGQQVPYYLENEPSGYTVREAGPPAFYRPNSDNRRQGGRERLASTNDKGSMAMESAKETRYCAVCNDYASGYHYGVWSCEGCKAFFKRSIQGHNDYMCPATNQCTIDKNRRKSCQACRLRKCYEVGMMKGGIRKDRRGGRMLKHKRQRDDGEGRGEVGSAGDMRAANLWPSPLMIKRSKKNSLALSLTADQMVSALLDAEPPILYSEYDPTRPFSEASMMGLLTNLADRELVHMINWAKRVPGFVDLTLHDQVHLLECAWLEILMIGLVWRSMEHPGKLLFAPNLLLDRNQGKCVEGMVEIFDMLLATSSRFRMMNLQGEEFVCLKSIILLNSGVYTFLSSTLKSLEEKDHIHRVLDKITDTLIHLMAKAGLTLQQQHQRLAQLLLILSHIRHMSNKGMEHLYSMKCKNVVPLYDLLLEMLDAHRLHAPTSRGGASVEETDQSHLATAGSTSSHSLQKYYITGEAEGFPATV
Sequence of human Thyroid hormone Receptor alpha (TRa), THRA (gene 7067) (P10827 whole entry, looked up, the tested form may be a part): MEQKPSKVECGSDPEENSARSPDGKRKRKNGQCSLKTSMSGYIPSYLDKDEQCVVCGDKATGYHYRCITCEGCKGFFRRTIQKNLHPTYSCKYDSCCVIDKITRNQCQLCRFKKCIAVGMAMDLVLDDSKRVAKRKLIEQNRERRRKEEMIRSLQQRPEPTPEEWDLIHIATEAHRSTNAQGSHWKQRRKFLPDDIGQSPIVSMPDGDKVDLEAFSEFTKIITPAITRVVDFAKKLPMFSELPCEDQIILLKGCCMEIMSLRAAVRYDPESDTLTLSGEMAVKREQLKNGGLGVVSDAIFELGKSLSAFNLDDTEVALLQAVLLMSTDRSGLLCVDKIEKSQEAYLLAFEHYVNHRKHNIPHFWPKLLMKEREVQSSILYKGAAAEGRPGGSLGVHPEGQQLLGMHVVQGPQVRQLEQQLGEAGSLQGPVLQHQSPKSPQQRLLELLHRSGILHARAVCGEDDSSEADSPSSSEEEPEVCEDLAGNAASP
Sequence of Nuclear receptor subfamily 1 group I member 2 (Mus musculus) (O54915 whole entry, looked up, the tested form may be a part): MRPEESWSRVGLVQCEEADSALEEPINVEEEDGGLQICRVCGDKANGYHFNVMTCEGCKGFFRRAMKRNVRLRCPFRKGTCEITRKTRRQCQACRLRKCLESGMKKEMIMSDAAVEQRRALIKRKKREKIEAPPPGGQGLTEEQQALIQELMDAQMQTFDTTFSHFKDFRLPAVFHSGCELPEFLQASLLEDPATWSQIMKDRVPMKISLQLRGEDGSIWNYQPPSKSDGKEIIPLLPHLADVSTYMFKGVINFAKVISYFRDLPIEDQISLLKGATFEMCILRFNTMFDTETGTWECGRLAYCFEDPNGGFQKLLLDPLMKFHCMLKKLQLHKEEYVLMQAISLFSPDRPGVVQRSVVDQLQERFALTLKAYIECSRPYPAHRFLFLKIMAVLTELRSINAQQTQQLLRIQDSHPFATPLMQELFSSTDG
Sequence of chicken Estrogen Receptor (ERa), ESR1 (gene 396099) (P06212 whole entry, looked up, the tested form may be a part): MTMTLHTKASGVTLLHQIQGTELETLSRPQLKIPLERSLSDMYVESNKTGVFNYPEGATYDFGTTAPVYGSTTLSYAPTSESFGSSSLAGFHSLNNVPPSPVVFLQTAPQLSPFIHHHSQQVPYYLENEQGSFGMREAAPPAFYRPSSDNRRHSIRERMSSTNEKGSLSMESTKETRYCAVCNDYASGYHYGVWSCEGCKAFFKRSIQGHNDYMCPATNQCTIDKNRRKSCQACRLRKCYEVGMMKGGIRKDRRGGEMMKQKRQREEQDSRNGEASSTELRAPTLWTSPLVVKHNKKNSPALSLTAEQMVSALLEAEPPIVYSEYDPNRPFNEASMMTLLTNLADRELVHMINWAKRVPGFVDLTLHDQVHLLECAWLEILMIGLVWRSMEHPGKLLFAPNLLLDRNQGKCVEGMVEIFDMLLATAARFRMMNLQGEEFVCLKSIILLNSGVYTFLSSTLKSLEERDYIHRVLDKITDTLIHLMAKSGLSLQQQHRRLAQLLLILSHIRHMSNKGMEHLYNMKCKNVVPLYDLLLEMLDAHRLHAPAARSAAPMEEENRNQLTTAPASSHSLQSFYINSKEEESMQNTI
Sequence of human Thyroid hormone Receptor beta (TRb), THRB (gene 7068) (P10828 whole entry, looked up, the tested form may be a part): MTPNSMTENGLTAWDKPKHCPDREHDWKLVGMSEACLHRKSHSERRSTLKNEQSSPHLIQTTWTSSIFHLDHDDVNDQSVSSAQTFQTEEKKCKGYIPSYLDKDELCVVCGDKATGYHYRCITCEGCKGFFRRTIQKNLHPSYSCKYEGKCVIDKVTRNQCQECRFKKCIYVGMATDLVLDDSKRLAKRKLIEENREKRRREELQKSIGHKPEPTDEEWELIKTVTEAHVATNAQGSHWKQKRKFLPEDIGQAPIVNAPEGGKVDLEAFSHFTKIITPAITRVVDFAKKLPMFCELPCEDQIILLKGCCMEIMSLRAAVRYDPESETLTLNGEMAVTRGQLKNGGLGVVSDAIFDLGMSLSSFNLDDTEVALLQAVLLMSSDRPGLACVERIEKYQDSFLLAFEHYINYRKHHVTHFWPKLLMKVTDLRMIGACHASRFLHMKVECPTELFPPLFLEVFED
Sequence of Peroxisome proliferator-activated receptor gamma (Homo sapiens) (P37231 whole entry, looked up, the tested form may be a part): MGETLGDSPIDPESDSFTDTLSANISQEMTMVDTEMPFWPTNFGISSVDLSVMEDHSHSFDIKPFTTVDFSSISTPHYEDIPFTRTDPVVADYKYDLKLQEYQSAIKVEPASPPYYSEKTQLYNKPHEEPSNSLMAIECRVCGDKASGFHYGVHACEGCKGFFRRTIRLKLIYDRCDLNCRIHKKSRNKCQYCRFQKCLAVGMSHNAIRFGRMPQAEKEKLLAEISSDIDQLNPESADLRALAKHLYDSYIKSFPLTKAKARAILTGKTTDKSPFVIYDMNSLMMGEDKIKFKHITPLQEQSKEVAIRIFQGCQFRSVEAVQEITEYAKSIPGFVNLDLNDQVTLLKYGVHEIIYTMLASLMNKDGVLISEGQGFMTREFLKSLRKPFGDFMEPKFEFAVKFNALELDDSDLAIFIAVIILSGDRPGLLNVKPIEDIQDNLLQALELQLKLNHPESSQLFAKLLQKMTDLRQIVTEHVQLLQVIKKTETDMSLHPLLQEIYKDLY
Sequence of zebrafish Thyroid Hormone Receptor beta (TRb), thrb (gene 30607) (Q9PVE4 whole entry, looked up): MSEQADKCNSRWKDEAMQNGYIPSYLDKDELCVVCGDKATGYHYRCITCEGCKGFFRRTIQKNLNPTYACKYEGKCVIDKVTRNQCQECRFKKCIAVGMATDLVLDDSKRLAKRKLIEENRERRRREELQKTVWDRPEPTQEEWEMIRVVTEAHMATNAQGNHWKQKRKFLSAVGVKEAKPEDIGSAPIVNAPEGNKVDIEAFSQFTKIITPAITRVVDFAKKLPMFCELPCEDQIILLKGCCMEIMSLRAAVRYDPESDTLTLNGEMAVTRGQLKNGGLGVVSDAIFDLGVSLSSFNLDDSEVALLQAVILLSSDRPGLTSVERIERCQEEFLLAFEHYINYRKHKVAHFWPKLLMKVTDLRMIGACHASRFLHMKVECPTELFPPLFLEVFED
Sequence of human CYP2C9, CYP2C9 (gene 1559) (P11712 whole entry, looked up): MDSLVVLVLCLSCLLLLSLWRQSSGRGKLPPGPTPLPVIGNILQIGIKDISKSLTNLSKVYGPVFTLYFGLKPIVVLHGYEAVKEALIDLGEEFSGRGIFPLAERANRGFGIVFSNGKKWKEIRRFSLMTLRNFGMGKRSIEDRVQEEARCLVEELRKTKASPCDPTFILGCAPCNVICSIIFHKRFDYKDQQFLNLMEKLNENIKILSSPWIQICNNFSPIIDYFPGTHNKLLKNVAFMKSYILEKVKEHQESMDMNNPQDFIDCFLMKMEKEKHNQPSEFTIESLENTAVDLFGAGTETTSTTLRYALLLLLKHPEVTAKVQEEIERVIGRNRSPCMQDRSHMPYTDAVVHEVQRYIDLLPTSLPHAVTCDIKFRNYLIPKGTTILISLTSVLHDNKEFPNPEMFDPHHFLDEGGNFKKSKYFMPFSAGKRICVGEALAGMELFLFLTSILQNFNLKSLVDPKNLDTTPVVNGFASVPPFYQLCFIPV
Sequence of frog Thyroid hormone Receptor alpha (TRa), thra-a (gene 397942) (P15204 whole entry, looked up, the tested form may be a part): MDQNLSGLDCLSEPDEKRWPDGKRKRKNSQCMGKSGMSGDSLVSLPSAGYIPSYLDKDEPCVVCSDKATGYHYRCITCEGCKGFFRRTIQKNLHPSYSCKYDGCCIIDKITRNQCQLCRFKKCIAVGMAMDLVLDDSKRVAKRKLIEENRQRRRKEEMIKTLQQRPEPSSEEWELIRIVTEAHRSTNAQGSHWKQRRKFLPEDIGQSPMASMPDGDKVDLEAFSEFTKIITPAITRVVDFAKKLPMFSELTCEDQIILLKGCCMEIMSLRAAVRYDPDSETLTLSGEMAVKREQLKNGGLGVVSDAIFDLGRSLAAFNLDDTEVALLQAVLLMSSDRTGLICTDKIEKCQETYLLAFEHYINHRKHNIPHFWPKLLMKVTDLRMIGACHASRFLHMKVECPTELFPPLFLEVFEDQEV

## Cc1cc(O)cc(C)c1Cl
[1]
  AC50: 24.2 µM (active) and 31.7 µM (active)
[2]
  AC50: 100 µM (active) and 23.8 µM (active)
[3]
  AC50: 66.8 µM (active) and 26.3 µM (active)
[4]
  AC50: 68.1 µM (active) and 34.5 µM (active)
[5]
  AC50: 29.3 µM (active) and 19.5 µM (active)
[6]
  AC50: 48.2 µM (active) and 63.3 µM (active)
[7]
  outcome: inactive
[8]
  outcome: inactive
[9]
  outcome: inactive
[10]
  outcome: inactive
[11]
  outcome: inactive
[12]
  outcome: inactive
[13]
  outcome: inactive
[14]
  outcome: inactive
[15]
  outcome: inactive

## CC(=O)CCc1ccccc1
[16]
  outcome: inactive

## CCCCCCC1CCC(=O)O1 (stereo not given)
[17]
  AC50: 0.244 nM (active)
[18]
  AC50: 1.29 nM (active)
[19]
  AC50: 0.196 nM (active)

## Sc1nc2ccccc2s1
[20]
  AC50: 1900 nM (active)
